Assay results published in PubChem BioAssay (NCI).
The panel holds about 79,000 compounds, 15% with a hit somewhere; the sample as a whole holds those more often. Cut-off read from the data, not from the text of the source: active = growth inhibition above about 70%; inactive = the rest.

Columns and labels:
[1] = NCI Yeast Anticancer Drug Screen. Data for the rad50 strain (AID 155);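 note: 0% = growth of vehicle-only cultures of the same strain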; conditions: S. cerevisiae rad50 strain growth inhibition; at 50.0 µM; active compounds read high
In short: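 Vehicle-treated cultures provide the reference for the growth inhibition reported for compound-exposed, repair-deficient yeast.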

[2] = NCI Yeast Anticancer Drug Screen. Data for the mec2-1 strain (AID 157); conditions: S. cerevisiae mec2-1 strain, at 50.0 µM, active compounds read high
In short: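 Readout is yeast growth inhibition, normalised to vehicle-treated controls, in the mec2-1 strain exposed to compound.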

[3] = NCI Yeast Anticancer Drug Screen. Data for the sgs1 mgt1 strain (AID 161);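 note: 0% = growth of cultures given vehicle only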; conditions: S. cerevisiae sgs1 mgt1 strain, at 50.0 µM, active compounds read high
In short: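 This yeast growth screen uses a strain with defined DNA-repair lesions; compound-treated growth is compared with vehicle-treated growth.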

[4] = NCI Yeast Anticancer Drug Screen. Data for the cln2 rad14 strain (AID 165);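 note: 0% = growth equal to vehicle treated cultures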; conditions: S. cerevisiae cln2 rad14 strain, at 50.0 µM, active compounds read high
In short: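 Relative to vehicle controls, growth inhibition of compound-treated cln2 rad14 yeast was recorded.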

[5] = NCI Yeast Anticancer Drug Screen. Data for the bub3 strain (AID 167); conditions: S. cerevisiae bub3 mutant strain, at 50.0 µM, active compounds read high
In short: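 Mutant yeast screening strain plus compound; vehicle-treated cultures serve as the 0% inhibition reference.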

[6] = NCI Yeast Anticancer Drug Screen. Data for the mlh1 rad18 strain (AID 175); conditions: S. cerevisiae mlh1 rad18 strain growth inhibition; at 50.0 µM; active compounds read high
In short: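 Test agents were incubated with a yeast strain of defined genotype (DNA damage repair defect). Inhibition of growth was derived by comparison with vehicle-exposed cultures.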

Measured: growth inhibition

C/C(=N\Nc1ccc2ccccc2n1)c1ccccc1O
inactive: [1] -19% | [2] -25.4% | [3] -37.3% | [4] -25.8% | [5] -66.5% | [6] -3.5%

Cc1cnc2cc(Cl)ccc2c1SCC(=O)O
inactive: [1] 3.6% | [2] -39.7% | [3] -42.9% | [4] -24.4% | [5] -36.6% | [6] 1.05%

CC(=O)O[C@@H]1[C@@H](C)[C@]2(CC(c3ccoc3)OC2O)C2CCC3O[C@]3(C)[C@]2(C)[C@@H]1OC(C)=O (some centres not stated)
inactive: [1] -16% | [2] -20.1% | [3] -42.6% | [4] -12.2% | [5] -39.5% | [6] -28.4%

O=C(NC12CC3CC(CC(C3)C1)C2)C(O)C(O)C(O)C(O)CO (configuration not stated)
inactive: [1] -16.6% | [2] -1.75% | [3] 20.1% | [4] 0.9% | [5] 5.6% | [6] 2.65%

CCSc1n[nH]c(=O)nc1NN
inactive: [1] -0.35% | [2] -3.85% | [3] -28.4% | [4] -60% | [5] -19.2% | [6] -2.75%

N#CN=C(N)NC(=O)/C=C/C=C/c1ccc(Cl)cc1
inactive: [1] 5.8% | [2] 16.8% | [3] 0.8% | [4] 9.8% | [5] 38% | [6] 24.8%

COC(=O)c1c(OC)cc2cc3c(c(O)c2c1C)C(=O)C1(O)C(=O)C=C(OC)C(OC(=O)CC(C)N)=C1C3=O (configuration not stated)
inactive: [1] 26.1% | [2] 1.05% | [3] 24.2% | [4] 25.9% | [5] 22.9% | [6] 33%

Nc1ccc2cn[nH]c2c1
inactive: [1] 3.5% | [2] -11.6% | [3] -6.95% | [4] -10.4% | [5] 5.8% | [6] -2%

C=C1c2nc3ccccc3n2C=C(c2ccc(C)cc2)N1c1ccc(OC)cc1
inactive: [1] -10.2% | [2] -6.45% | [3] -7% | [4] 15.5% | [5] -19% | [6] -17.9%

C=C(C)C12CC3CC/C(=N/O)C(C1)C3(N1CCOCC1)C/C2=N/O (configuration not stated)
inactive: [1] -21.6% | [2] -18.9% | [3] -16.2% | [4] -12.3% | [5] -7.15% | [6] -25.9%

C[N+](C)([O-])Cc1cccc(NC(=O)c2ccc(C(=O)Nc3cccc(C[N+](C)(C)[O-])c3)cc2)c1
inactive: [1] -4.3% | [2] 1.25% | [3] -8.2% | [4] 1.3% | [5] -12.8% | [6] -7.95%

Cc1nn(C(=O)c2cccnc2)c(-c2ccccc2)c1N=Nc1ccc(C(=O)O)cc1
inactive: [1] -16.5% | [2] 11.2% | [3] 4.65% | [4] 29.4% | [5] -2.8% | [6] 18.8%

Oc1ccc(Br)cc1C=Nc1ccccc1
inactive: [1] 26.3% | [2] 18.9% | [3] 40.8% | [4] 29.4% | [5] 26.2% | [6] 14.9%

CCCCCCCCCCCCCCCC(=O)OCC(O)CO (configuration not stated)
inactive: [1] -28.4% | [2] -0.35% | [3] -6.25% | [4] -167% | [5] -11% | [6] 1.1%

O=S(=O)(c1ccc(Nc2nnc(-c3ccccc3)s2)cc1)N1CCCCC1
inactive: [1] -4% | [2] 12.8% | [3] 42.3% | [4] -23.1% | [5] 40.9% | [6] 5.65%

CN(C)c1nc2oc(-c3ccccc3)c(-c3ccccc3)c2c2nnnn12
inactive: [1] 12% | [2] 8.05% | [3] 2.65% | [4] 15.8% | [5] 1.65% | [6] -11.9%

CC(C)=CCc1ccc2c(c1)CCCN2C
inactive: [1] -44.4% | [2] -22.1% | [3] -17.4% | [4] -47% | [5] 20.9% | [6] 1.15%

COc1ccc(C(Cl)=C(c2ccc(OCCN(C)C)cc2)c2ccc(OCCN(C)C)cc2)cc1
inactive: [1] 29.7% | [2] 15.6% | [3] 40.1% | [4] 28.8% | [5] 28.4% | [6] 20.1%

CCOC(=O)NCS(=O)(=O)N1CCOCC1
inactive: [1] 25.6% | [2] 9.25% | [3] 8% | [4] 19.6% | [5] 3.45% | [6] 9.7%

CC(=O)[OH+]c1c(I)cc(I)cc1C(=O)[O-].CC(=O)[OH+]c1c(I)cc(I)cc1C(=O)[O-].[Cu+2]
inactive: [1] -8.15% | [2] 2.3% | [3] -5.8% | [4] -5% | [5] 11.5% | [6] 4.95%

C[N+](C)(C)C1(Cc2ccccc2)c2ccccc2-c2ccc(Cl)cc21 (configuration not stated)
inactive: [1] 29.1% | [2] 4.85% | [3] 21.2% | [4] -15.8% | [5] -6.8% | [6] 5.9%

CC(C)(CO)CN1CCCC1
inactive: [1] 10.3% | [2] -25.9% | [3] -4.05% | [4] 1.3% | [5] 3% | [6] 0.8%

Cc1ccc(P(=O)(O)O)c([N+](=O)[O-])c1
inactive: [1] 5.4% | [2] 1.7% | [3] -3.65% | [4] -7.2% | [5] -4.35% | [6] 12.9%

CCc1cc(O)c([N+](=O)[O-])cc1[N+](=O)[O-]
inactive: [1] -15.7% | [2] -3.95% | [3] 21.1% | [4] -34.8% | [5] -17.2% | [6] -7.95%

CCCCCC(N)=O
inactive: [1] 16.6% | [2] -7.05% | [3] 4.25% | [4] 15.2% | [5] 14.8% | [6] 31.8%

O=C(c1cccs1)c1ccc2ccccc2c1C(=O)O
inactive: [1] -6.95% | [2] -11% | [3] -0.85% | [4] 3.9% | [5] 58.5% | [6] 4.7%

Clc1ccc(-c2nnc(-c3ccc4ccccc4c3)o2)cc1
inactive: [1] -43% | [2] -60.8% | [3] -22.2% | [4] 3.1% | [5] -47.5% | [6] -25.4%

CC(CCc1ccccc1)NC1=NCCO1 (configuration not stated)
inactive: [1] -9.6% | [2] -12.2% | [3] -16.4% | [4] -23.6% | [5] -1.2% | [6] 2.7%

OCc1ccc(CO)o1
inactive: [1] 17.8% | [2] 15.7% | [3] -16.4% | [4] -1.55% | [5] 24.1% | [6] 5.4%

O=C1/C(=C\C=C\c2ccccc2)CCC/C1=C/C=C/c1ccccc1
inactive: [1] 15.3% | [2] 5.05% | [3] 5.7% | [4] 20.8% | [5] 34% | [6] 3.1%

CC(=O)Nc1ccc(C(O)/C(=N/N)c2nc3ccc(Cl)cc3[nH]c2=O)cc1 (configuration not stated)
inactive: [1] 9.15% | [2] -8.9% | [3] -6% | [4] -1.1% | [5] 5.55% | [6] -26.9%

C/C=C\COC(=O)CC(C)=O
inactive: [1] -1.35% | [2] -23.4% | [3] -4.3% | [4] -2.75% | [5] -26.3% | [6] -16.6%

CCC1=Nc2ccccc2C(c2ccccc2)NC1=O (configuration not stated)
inactive: [1] -2% | [2] -19.7% | [3] 4.5% | [4] 6% | [5] -9.65% | [6] 24.9%

CC(=O)/C=C1\N(C)c2ccccc2C1(C)C
inactive: [1] 2.1% | [2] -12.3% | [3] -2.05% | [4] -8.55% | [5] -2.9% | [6] -10.9%

CCC(=O)NC(Nc1cccc(F)c1C)(C(F)(F)F)C(F)(F)F
inactive: [1] -22.4% | [2] 23.4% | [3] -37.4% | [4] 14.7% | [5] 7.25% | [6] -5.5%

NC(=O)C(=CNC(=S)Nc1ccc(S(=O)(=O)Nc2ccccn2)cc1)C(N)=O
inactive: [1] -31.8% | [2] -8.3% | [3] 22.3% | [4] -4.1% | [5] 11.3% | [6] -26.8%

CC(C)NC(=O)OCc1c(COC(=O)NC(C)C)c2cccn2c2c1cnn2-c1ccccc1
inactive: [1] -0.9% | [2] 0.6% | [3] -11.2% | [4] -3.7% | [5] 0.15% | [6] 18.3%
